PubChem BioAssay AID2685 (National Center for Advancing Translational Sciences (NCATS), 2010)
Screen size: about 320,000 compounds; about 2,100 (0.66%) were called active. Inconclusive results (about 53%) are left out. The call rests on the fitted dose curve; in most records, active means well fitted inhibition curve with a large enough effect in the signal ratio, with a control signal flat (not every such curve was filed as active); inconclusive means small, poorly fitted or top-dose-only effect, or effect the other way, or a change in a side signal; inactive means flat fitted curve, though single readings scatter; the % refers to the signal ratio. The entries come from a sample that favours actives as a whole.

Assay: qHTS Assay for Lipid Storage Modulators in Drosophila S3 Cells;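 on cell number change: cells counted by Cell Tracker Red CMTPX staining in the red channel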
Settings: BODIPY lipid droplet fluorescence, 18-24 h, cells fed with added oleic acid; cell number change: measured here: cell count max response; series mostly up to 46.1 µM
Outline: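 Drosophila S3 cells got compounds at several concentrations plus oleic acid (400 uM solution). Laser-scanning cytometry with 488 nm excitation read lipid droplets at 500-530 nm and cells at 575-640 nm. Percent activity was relative to 20 uM Triacsin C.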
Potency means the concentration at half of the fitted maximal effect.

Compound | Potency | cell number change [%] | outcome
Cc1cccc(C2c3[nH]c4ccccc4c3CCN2Cc2cccn2-c2ncccn2)c1 (stereo not drawn) | inactive | -27.2 | –
COc1ccc2c(c1)c(CC(=O)OCC(N)=O)c(C)n2C(=O)c1ccc(Cl)cc1 | inactive | -0.195 | –
CC(=O)Nc1ccc(NC(=O)C(C)OC(=O)CCC(=O)c2ccc(F)cc2)cc1 (stereo not drawn) | inactive | 8.99 | –
CCn1c(CSc2nc3ccccc3s2)nnc1SCC(=O)c1ccc(O)cc1O | inactive | -7.44 | –
CCOC(=O)N1CCC(NC(=O)c2oc3c(F)cccc3c2C)CC1 | inactive | -4.45 | –
Cc1nc2c(C(=O)N3CCOCC3)cnn2c(C)c1Cc1ccc(Cl)cc1 | inactive | -21.6 | –
CCN1CCN(Cc2ccc(NC(=O)c3ccc(C)c(NC(=O)N4CCNC4=O)c3)cc2C(F)(F)F)CC1 | inactive | 25.7 | –
Cc1ccc(OCc2ccc(C(=O)NCC3CCCO3)cc2)cc1 (stereo not drawn) | inactive | 13.4 | –
CC1CCN(C2(O)C(=O)Nc3ccc([N+](=O)[O-])cc32)CC1 (stereo not drawn) | inactive | -1.63 | –
COCC(=O)Nc1ccc(OCc2ccccc2)cc1 | inactive | 4 | –
Fc1cccc(Cl)c1Cn1nnc2c(NCc3ccccn3)ncnc21 | inactive | -17.4 | –
Cc1nc2cc(NC(=O)C3COc4ccccc4O3)ccc2s1 (stereo not drawn) | inactive | 3.18 | –
CCCCn1c(CN2CCN(c3cccc(Cl)c3)CC2)nc2c1c(=O)n(C)c(=O)n2C | inactive | – | –
CCn1c(CCNC(=O)c2ccc(C)cc2)n[nH]c1=S | inactive | 22.9 | –
CCn1nc(NS(=O)(=O)c2ccc(F)cc2)c2cc3cccc(C)c3nc21 | inactive | -26.3 | –
CCOC(=O)C1=NNC2C(=O)N(CC)C(=O)C12 (stereo not drawn) | 13 µM (active) | 12.2 | –
COc1ccc(OCc2cc(C(=O)N(C)C(C)c3ccon3)no2)c(Cl)c1 (stereo not drawn) | inactive | -9.97 | –
Cc1ncc(CO)c(/C=N/NC(=O)c2ccccc2Br)c1O | inactive | 0.48 | –
CCOC(=O)/C(=N\NC(=O)c1ccccc1)c1ccccc1 | inactive | 17.6 | –
COc1ccc(OC)c(N=CC2=C(O)CC(C)(C)CC2=O)c1 | inactive | 25.1 | –
CC(Sc1ccccc1)C(=O)N1CCN(S(=O)(=O)c2ccccc2)CC1 (stereo not drawn) | 0.0103 µM (active) | 22.7 | –
CCC(=O)Nc1ccc(NC(=O)CSc2nnnn2-c2ccc3c(c2)OCCO3)cc1 | inactive | 5.29 | –
CC(=O)c1ccc(N(CC(=O)NC2CCCCC2)C(=O)c2csnn2)cc1 | inactive | -0.427 | –
Cc1cc(=O)n2nc(N3CCCC(C(=O)NCc4cccc(Br)c4)C3)sc2n1 (stereo not drawn) | inactive | – | –
Cc1ccc(CNC(=O)CSc2nccn(-c3ccc(C)c(F)c3)c2=O)cc1 | 14.6 µM (active) | -20 | –

Compound | Potency | cell number change [%] | outcome
Cc1cc(C)cc(N(CCC(=O)Nc2nnc(C)s2)S(=O)(=O)c2ccc(Cl)cc2)c1 | inactive | -5.03 | –
Cc1ccsc1C(=O)OCC(=O)NC1CCCC1 | 0.517 µM (active) | -11 | –
CCCc1cc(=O)oc2cc(C)cc(OC(C)C(=O)NCCCN3CCOCC3)c12 (stereo not drawn) | inactive | 6.42 | –
O=C(COC(=O)CCc1c[nH]c2ccccc12)Nc1ccc([N+](=O)[O-])cc1 | inactive | -0.284 | –
Nc1cccnc1Sc1cccc(Cl)c1 | inactive | -17.5 | –
COc1cccc(CNC(=O)COc2cccc3c2OC(C)(C)C3)c1 | inactive | – | –
S=C(Nc1ccc(Cl)cc1)NN1CCOCC1 | inactive | -1.28 | –
CC(=O)Nc1ccc(NC(=O)CSc2ccc([N+](=O)[O-])cn2)cc1 | inactive | 0.135 | –
COc1ccc(Cl)cc1C(=O)Nc1ccccc1N1CCCCC1 | inactive | 5.02 | –
Cc1ccsc1/C=N/N=C/c1sccc1C | 18.4 µM (active) | -16.1 | –
Cc1cc(NS(=O)(=O)c2ccc(NC(=O)CSc3nc4ncccc4[nH]3)cc2)nc(C)n1 | inactive | -9.17 | –
COC(=O)c1c(NC(=O)CN2CCN(C(=O)c3ccco3)CC2)c2c(C)cccc2n1C | inactive | -8.93 | –
COc1ccc([C@@H]2[C@@H]3C(=O)N(C(C)(C)C)C(=O)[C@@H]3[C@]3(CC(C)C)C(=O)N(c4ccc(C(F)(F)F)cc4)C(=O)N23)cc1 | 20.6 µM (active) | 18.1 | –
COc1ccc(OCc2nc3ccc(S(=O)(=O)Nc4ccccc4Cl)cc3[nH]2)cc1 | inactive | 18.1 | –
Cc1cc(F)c(F)c(C(=O)N2CCC(C)CC2)c1Cl | inactive | 0.433 | –
O=C(NCCc1ccccc1)C(=O)NN=C1CCCC1 | 29.1 µM (active) | 6 | –
Cc1ccccc1NC(=O)c1c(C)cc(=O)oc1C | inactive | – | –
CCOC(=O)N/N=C/c1ccc(OC)c(O)c1 | inactive | 4.89 | –
CC(=O)Nc1cccc(-c2nc3ccccc3o2)c1 | inactive | – | –
Cc1cc(=O)[nH]c(SCC2(O)C3CC4CC(C3)CC2C4)n1 (stereo not drawn) | 29.1 µM (active) | -7.4 | –
CC(=O)C1=C(O)C(=O)N(CCO)C1c1ccccc1 (stereo not drawn) | inactive | 1.42 | –
O=C(O)CSc1nnc(-c2cccnc2)n1Cc1ccccc1 | inactive | 0.309 | –
CC(C)c1nnc(NC(=O)c2nc(S(=O)(=O)Cc3ccccc3F)ncc2Cl)s1 | 1.64 µM (active) | -17.7 | –
COc1cc(C(=O)NCC(=O)OCC(=O)Nc2ncc(Cl)cc2Cl)cc(OC)c1OC | inactive | – | –
O=C(CSc1ccc(-c2ccccn2)nn1)N1CCCC1 | inactive | 4.79 | –

Compound | Potency | cell number change [%] | outcome
CCCN(CCC)S(=O)(=O)c1ccc2c(c1)CCCN2C(C)=O | inactive | -13.4 | –
Oc1ccc[n+](CCCCC[n+]2cccc(O)c2)c1 | inactive | -10 | –
O=C(Nc1ccccc1)OC(CN1CCCCC1)C(F)(F)F (stereo not drawn) | inactive | -2.34 | –
COc1cc(C(=O)NC2CCCc3c2cnn3-c2ccccc2F)cc(OC)c1OC (stereo not drawn) | 16.4 µM (active) | 22.4 | –
CCN(CC)CCNC(=O)c1ccccc1C(=O)c1ncc[nH]1 | inactive | -16.6 | –
O=C(CCN1C(=O)/C(=C\c2ccco2)SC1=S)Nc1ccc(C(=O)O)c(O)c1 | inactive | 1.15 | –
Clc1ccc(CN2CCCCCC2)cc1 | inactive | 7.51 | –
COc1ccc2nc(NC(=O)c3ccco3)sc2c1 | inactive | 9.21 | –
COc1ccccc1Cn1c(C(C)C)nc2ccccc21 | inactive | 8.07 | –
CCn1cc(C(=O)NCCCN(CC(C)C)CC(C)C)c(=O)c2cc(S(=O)(=O)N3CCOCC3)ccc21 | inactive | 21.3 | –
O=C(O)c1ccc(Sc2nnc(-c3cccc(Br)c3)o2)c([N+](=O)[O-])c1 | 25.9 µM (active) | -23.6 | –
CCOC(=O)c1ccccc1OC(=O)CS(=O)c1ccccc1[N+](=O)[O-] (stereo not drawn) | inactive | -21.3 | –
COc1cccc(/C=N/NC(=O)c2nc(-c3ccccc3)cc(-c3ccccc3)n2)c1 | 20.6 µM (active) | -10.5 | –
CCn1c(SCC(=O)Nc2nccs2)nnc1-c1cc2cccc(OC)c2o1 | 1.84 µM (active) | -5.05 | –
O=C(O)c1ccc(-n2nnnc2Oc2cccc3cccnc23)cc1 | 23.1 µM (active) | -14.4 | –
CC(=O)N(Cc1cccnc1)Cc1cc2ccc(C)cc2[nH]c1=O | inactive | -7.01 | –
CC(C)(C)n1ncc2c(=O)n(Cc3c(F)cccc3Cl)cnc21 | inactive | 4.75 | –
CCC(Sc1nc(C)cc(=O)[nH]1)C(=O)Nc1nc2c(s1)CCCC2 (stereo not drawn) | 14.6 µM (active) | -8.37 | –
O=C(CCN1C(=O)/C(=C/c2ccc(F)cc2)SC1=S)N[C@@H](CO)Cc1ccccc1 | 29.1 µM (active) | -1.15 | –
COc1cc(OC)c(C(=O)OCC(=O)NCCC2=CCCCC2)cc1OC | inactive | -12.4 | –
COc1cc(NC(=O)c2cc3ccccc3o2)ccc1NC(=O)c1ccco1 | 0.58 µM (active) | 2.99 | –
Cc1cc(C)c(C#N)c(Nc2ccc(F)cc2)n1 | inactive | -10.5 | –
O=C(CSC1=NS(=O)(=O)c2cc(F)ccc2N1)Nc1ccccc1F | – | – | inactive [at 0.0737 µM]
COC(=O)c1ccc(COC(=O)C2CC(O)CN2S(=O)(=O)c2ccc([N+](=O)[O-])cc2)cc1 (stereo not drawn) | inactive | 2.24 | –
CCc1ccc(CNC(=O)C2Cc3cc(S(=O)(=O)N4CCCC4)ccc3N2C(C)=O)cc1 (stereo not drawn) | 11.6 µM (active) | -14.2 | –

Compound | Potency | cell number change [%] | outcome
CCc1nn(C(CC)C(=O)NCc2cccc(OC)c2)c(=O)c2cc3occc3n12 (stereo not drawn) | inactive | – | –
CCOCCCNC(c1ccccc1)c1ccncc1 (stereo not drawn) | inactive | 7.02 | –
CS(=O)(=O)Nc1ccc(S(=O)(=O)NCCc2ccccc2)cc1 | inactive | – | –
O=C(CN1C(=O)/C(=C2\SC(=S)N(C3CCS(=O)(=O)C3)C2=O)c2ccccc21)Nc1ccccc1 (stereo not drawn) | inactive | -3.03 | –
COc1ccc(NC(=O)c2cccc(N3C(=O)C4C5C=CC(C6CC56)C4C3=O)c2)cc1 (stereo not drawn) | inactive | 8.84 | –
O=C(COC(=O)c1cccc(S(=O)(=O)N2CCc3ccccc32)c1)Nc1ncc(C(F)(F)F)cc1Cl | inactive | -1.02 | –
Cc1ccc(-n2nc3c(=O)n(CC(=O)NCc4ccc(C)o4)nc(C)c3c2C)cc1 | inactive | -10.7 | –
Cc1onc(-c2ccccc2Cl)c1C(=O)NCCCc1ccccc1 | inactive | -24 | –
Cc1c(C)n(CCO)c2ncnc(Nc3ccc(F)cc3)c12 | inactive | 17.8 | –
O=C(CCCCCNC(=O)c1ccccc1)N/N=C/c1ccc(O)cc1O | inactive | 1.3 | –
CC1CCN(c2cc(C#N)c(C#N)cc2[N+](=O)[O-])CC1 | 23.1 µM (active) | 0.344 | –
O=C(O)c1cccc2c3c([nH]c12)CCCC3 | inactive | 23.1 | –
COc1cc(NC(=S)NCc2cccnc2)cc(OC)c1 | 5.8 µM (active) | -12.6 | –
CS(=O)(=O)c1ccc2sc(NC(=O)c3cc4ccccc4o3)nc2c1 | inactive | -15.1 | –
Cc1cc2c(NCc3ccccc3)ncnc2s1 | inactive | -12.9 | –
Cc1ccc(/C=C/S(=O)(=O)NCC(=O)OCC(=O)N2CC(=O)Nc3ccccc32)cc1 | inactive | 5.37 | –
Cc1ccc(CSCC(=O)N(C)CC(=O)Nc2ccc(Cl)c(Cl)c2)cc1 | inactive | 1.04 | –
Cc1ccccc1C(=O)c1cccn1CC(=O)NCC(C)c1ccccc1 (stereo not drawn) | inactive | -7.34 | –
O=C(NCCN1CCCCC1)Nc1cccc(F)c1 | inactive | -5.7 | –
O=S(=O)(NCc1ccccc1)c1ccc(-n2cccn2)cc1 | inactive | -18 | –
O=C(/C=C/c1cccnc1)c1ccc([N+](=O)[O-])cc1 | inactive | 10.1 | –
O=C(CSc1nc(-c2ccc(F)cc2)cs1)NCCN1C(=O)CSC1=O | inactive | – | –
CNC(=O)C1CC(=O)N(c2ccc(F)c(Cl)c2)C1 (stereo not drawn) | inactive | 9.35 | –
O=c1[nH]c2ccccc2nc1C(F)(F)F | inactive | 17.1 | –
